Source: PubChem BioAssay AID1159580 (chemical genetic matrix, 2015)
In all, about 5,500 compounds went through this assay and about 2,000 (36%) were called active. Not shown: some 18% with an inconclusive outcome. Rule as the data show it: active = normalized growth mostly below about 0.91 (no sharp cut-off); inconclusive = no clear call, values can overlap the other calls; inactive = mostly above about 0.92. This is one part of the list.

Experiment: chemical genetic growth profiling, strain panel (AID 1159580);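 also: tested at 20 µM; growth read once vehicle control cultures reached saturation at 30 °C; 1 = growth at the plate median or of vehicle wells; lower values mean less growth of the strain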
Settings: S. cerevisiae deletion strains, growth OD

Measured: normalized growth

CCN(CC)CCOCCOC(=O)C1(c2ccccc2)CCCC1
inactive: locus YAL013W, strain DEP1, stronger effect = lower value 0.986 | locus YAL021C, strain ccr4, stronger effect = lower value 0.986 | locus YAL026C, strain drs2, stronger effect = lower value 0.995 | locus YAL030W, strain snc1, stronger effect = lower value 0.992 | locus YAL040C, strain CLN3, stronger effect = lower value 0.988 | locus YBL061C, strain skt5, stronger effect = lower value 0.996 | locus YBR009C, strain hhf1, stronger effect = lower value 0.997 | locus YBR023C, strain chs3, stronger effect = lower value 0.987 | locus YBR171W, strain sec66, stronger effect = lower value 0.987 | locus YBR231C, strain swc5, stronger effect = lower value 0.982 | locus YBR279W, strain paf1, stronger effect = lower value 0.995 | locus YCL011C, strain gbp2, stronger effect = lower value 0.99 | locus YCL016C, strain dcc1, stronger effect = lower value 0.998 | locus YCL061C, strain MRC1 (second series), stronger effect = lower value 0.994 | locus YCL061C, strain MRC1, stronger effect = lower value 0.989 | locus YCL069W, strain vba3, stronger effect = lower value 0.994 | locus YCR088W, strain abp1, stronger effect = lower value 0.981 | locus YDL005C, strain med2, stronger effect = lower value 0.988 | locus YDL040C, strain nat1, stronger effect = lower value 0.998 | locus YDR001C, strain nth1, stronger effect = lower value 0.999 | locus YDR069C, strain doa4, stronger effect = lower value 0.984 | locus YDR137W, strain rgp1, stronger effect = lower value 0.981 | locus YDR150W, strain NUM1, stronger effect = lower value 0.995 | locus YDR159W, strain sac3, stronger effect = lower value 0.99 | locus YDR195W, strain ref2 0.966 | locus YDR297W, strain sur2, stronger effect = lower value 0.989 | locus YDR334W, strain swr1, stronger effect = lower value 0.995 | locus YDR335W, strain msn5, stronger effect = lower value 0.996 | locus YDR392W, strain spt3, stronger effect = lower value 1.01 | locus YEL003W, strain gim4, stronger effect = lower value 0.999 | locus YEL037C, strain rad23, stronger effect = lower value 0.999 | locus YEL061C, strain CIN8 (second series), stronger effect = lower value 0.999 | locus YER002W, strain NOP16, stronger effect = lower value 1 | locus YER015W, strain faa2, stronger effect = lower value 0.992 | locus YER016W, strain bim1, stronger effect = lower value 0.995 | locus YER111C, strain swi4, stronger effect = lower value 0.985 | locus YER155C, strain BEM2 (second series), stronger effect = lower value 0.992 | locus YFR010W, strain ubp6, stronger effect = lower value 1 | locus YGL167C, strain pmr1, stronger effect = lower value 0.991 | locus YGL173C, strain kem1, stronger effect = lower value 0.999 | locus YGL227W, strain vid30, stronger effect = lower value 0.981 | locus YGL240W, strain doc1, stronger effect = lower value 0.998 | locus YGL253W, strain hxk2, stronger effect = lower value 0.989 | locus YGR078C, strain PAC10, stronger effect = lower value 0.972 | locus YGR229C, strain SMI1, stronger effect = lower value 0.979 | locus YHR013C, strain ard1, stronger effect = lower value 0.969 | locus YHR027C, strain rpn1, stronger effect = lower value 0.996 | locus YHR030C, strain SLT2, stronger effect = lower value 0.967 | locus YHR079C, strain IRE1, stronger effect = lower value 0.975 | locus YHR142W, strain chs7, stronger effect = lower value 0.99 | locus YJL092W, strain hpr5, stronger effect = lower value 0.997 | locus YJL095W, strain BCK1 (second series), stronger effect = lower value 0.992 | locus YJL095W, strain BCK1, stronger effect = lower value 0.966 | locus YJL115W, strain asf1, stronger effect = lower value 0.996 | locus YJL129C, strain trk1, stronger effect = lower value 0.994 | locus YJL154C, strain vps35, stronger effect = lower value 0.998 | locus YJL164C, strain tpk1, stronger effect = lower value 0.977 | locus YJL166W, strain qcr8, stronger effect = lower value 0.997 | locus YJL187C, strain SWE1, stronger effect = lower value 0.996 | locus YJR066W, strain TOR1, stronger effect = lower value 0.917 | locus YJR075W, strain HOC1, stronger effect = lower value 0.99 | locus YKL160W, strain elf1, stronger effect = lower value 1 | locus YKR026C, strain gcn3, stronger effect = lower value 0.98 | locus YKR091W, strain srl3, stronger effect = lower value 0.992 | locus YLL001W, strain dnm1, stronger effect = lower value 0.994 | locus YLL026W, stronger effect = lower value 0.99 | locus YLL041C, strain sdh2, stronger effect = lower value 1 | locus YLR027C, strain aat2, stronger effect = lower value 0.993 | locus YLR113W, strain HOG1, stronger effect = lower value 0.931 | locus YLR221C, strain rsa3, stronger effect = lower value 0.987 | locus YLR258W, strain gsy2, stronger effect = lower value 0.979 | locus YLR262C, strain YPT6 (second series), stronger effect = lower value 0.947 | locus YLR320W, strain mms22, stronger effect = lower value 0.99 | locus YLR342W, strain FKS1, stronger effect = lower value 0.987 | locus YLR357W, strain rsc2, stronger effect = lower value 0.975 | locus YLR370C, strain arc18, stronger effect = lower value 0.998 | locus YLR384C, strain iki3, stronger effect = lower value 0.992 | locus YML120C, strain ndi1, stronger effect = lower value 0.989 | locus YMR058W, strain fet3, stronger effect = lower value 0.999 | locus YMR125W, strain sto1, stronger effect = lower value 0.987 | locus YMR129W, stronger effect = lower value 0.997 | locus YMR205C, strain PFK2, stronger effect = lower value 0.986 | locus YMR231W, strain pep5, stronger effect = lower value 0.996 | locus YMR307W, strain GAS1, stronger effect = lower value 0.986 | locus YNL071W, strain lat1, stronger effect = lower value 1.02 | locus YNL175C, strain NOP13, stronger effect = lower value 1.02 | locus YNL183C, strain NPR1, stronger effect = lower value 0.915 | locus YNL197C, strain WHI3, stronger effect = lower value 0.994 | locus YNL209W, strain ssb2, stronger effect = lower value 0.998 | locus YNL224C, strain SQS1, stronger effect = lower value 1 | locus YNL248C, strain rpa49, stronger effect = lower value 1.01 | locus YNL322C, strain KRE1 (second series), stronger effect = lower value 0.99 | locus YNL322C, strain KRE1, stronger effect = lower value 1.01 | locus YNR049C, strain mso1, stronger effect = lower value 0.989 | locus YOR001W, strain rrp6, stronger effect = lower value 0.994 | locus YOR070C, strain gyp1, stronger effect = lower value 0.999 | locus YOR080W, strain dia2, stronger effect = lower value 0.989 | locus YOR083W, strain WHI5 (second series), stronger effect = lower value 0.996 | locus YOR083W, strain WHI5, stronger effect = lower value 1 | locus YOR106W, strain vam3, stronger effect = lower value 1.02 | locus YOR231W, strain MKK1, stronger effect = lower value 0.983 | locus YOR265W, strain rbl2, stronger effect = lower value 0.988 | locus YOR270C, strain vph1, stronger effect = lower value 0.999 | locus YOR290C, strain snf2, stronger effect = lower value 0.992 | locus YPL051W, strain arl3, stronger effect = lower value 0.989 | locus YPL055C, strain LGE1, stronger effect = lower value 0.996 | locus YPL078C, strain atp4, stronger effect = lower value 0.994 | locus YPL106C, strain sse1, stronger effect = lower value 0.995 | locus YPL240C, strain hsp82, stronger effect = lower value 0.995 | locus YPL241C, strain CIN2, stronger effect = lower value 0.995 | locus YPL256C, strain CLN2, stronger effect = lower value 0.959
